# RORgamma inh: qHTS for inhibitors of ROR gamma transcriptional activity; Nuclear receptor ROR-gamma (Mus musculus), P51450; Drosophila S2 Gal4-RORgamma UAS-luciferase reporter, 20 h; Potency, µM (top dose mostly 53.6 µM), for the others: at the top dose activity change, negative = inhibition, hits mostly inhibitors; 310,000 compounds, 5.4% hits; also: % is scaled to controls: 0 for no effect and ±100 for the full control effect; nearly all actives have a fitted effect of over 60% in size
# Target sequence (P51450 whole entry, looked up, the tested form may be a part): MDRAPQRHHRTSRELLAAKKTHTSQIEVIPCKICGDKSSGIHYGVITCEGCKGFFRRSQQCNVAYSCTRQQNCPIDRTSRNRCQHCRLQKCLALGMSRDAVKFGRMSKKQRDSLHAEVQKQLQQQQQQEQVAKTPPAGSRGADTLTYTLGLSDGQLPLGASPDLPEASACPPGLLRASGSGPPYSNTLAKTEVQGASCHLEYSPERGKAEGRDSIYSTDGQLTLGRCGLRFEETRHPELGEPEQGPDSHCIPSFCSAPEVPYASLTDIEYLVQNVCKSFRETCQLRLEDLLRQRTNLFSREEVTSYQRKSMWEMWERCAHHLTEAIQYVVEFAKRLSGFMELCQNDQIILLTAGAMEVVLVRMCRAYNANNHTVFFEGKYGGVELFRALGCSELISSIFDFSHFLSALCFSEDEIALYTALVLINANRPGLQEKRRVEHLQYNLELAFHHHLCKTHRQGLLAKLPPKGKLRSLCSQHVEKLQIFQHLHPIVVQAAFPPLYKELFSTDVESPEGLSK
#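 Drosophila Schneider cells stably carrying a metallothionein-driven Gal4 DBD–ROR gamma fusion and a UAS-Photinus luciferase reporter were exposed to compound for 1 hr, then induced with copper sulfate (700 uM final) for 20 hr at ambient temperature before luminescence reading.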
# HepG2 tox-1: qHTS for Inhibitors of TGF-b: Cytotox Counterscreen. 410,000 compounds, 0.76% hits. HepG2 CAGA-GFP viability, ATP luminescence, 18 h. Potency, µM (top dose mostly 46.1 µM), for the others: at the top dose activity change, negative = cytotoxicity, most hits filed as cytotoxic
#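 CellTiter-Glo luminescence gave cytotoxicity after 18 hours at 37 degrees C. The cells were HepG2 CAGA-GFP in 1% FBS DMEM, stimulated with 500 pg/mL TGF-beta after compound addition. %Activity was normalised to no-cell wells (complete cell-killing) and DMSO (no toxicity), and curves were fitted and classified.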
# S2 tox: Viability Counterscreen for Primary qHTS for Inhibitors of ATXN expression. Potency, µM (titrated, usually from 56.7 µM), usual class: cytotoxic. AID 651635, 2014. S2 cells (HEK-293 line with an ATXN2-luciferase reporter) viability, CellTiter-Fluor protease fluorescence, 24 h. 400,000 compounds, 0.49% hits; also: nearly all actives have a fitted effect of over 40% in size
# TGFb inhibitor: qHTS for Inhibitors of TGF-b | Potency, µM (top dose mostly 46.1 µM), inactives show top-dose activity, negative = inhibition, hits mostly inhibitors | AID 588855, 2011 | 410,000 compounds, 1.2% hits | HepG2 CAGA-GFP TGF-b/SMAD3 reporter, GFP fluorescence, 18 h; TGF-beta stimulated, 500 pg/mL final; also: % is scaled to controls: 0 for no effect and ±100 for the full control effect; nearly all actives have a fitted effect of over 65% in size
#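 Inhibition of TGF-beta-driven CAGA-GFP reporter expression in HEPG2 cells is measured by cellular GFP fluorescence after 18 h stimulation with 500 pg/mL recombinant TGF-beta in 1% FBS medium at 37 degrees C.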
# Gal4-VP16 FLuc: VP16 counterscreen qHTS for inhibitors of ROR gamma transcriptional activity | Potency, µM (titrated, usually from 53.6 µM), for the others: at the highest dose activity, negative = inhibition, hits mostly inhibitors | Drosophila S2 Gal4-VP16 UAS-luciferase, luminescence, 20 h | 310,000 compounds, 3.5% hits | AID 2546, 2010;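 also: Gal4-VP16 expression switched on by copper sulfate through the metallothionein promoter; % is scaled to controls: 0 for no effect and ±100 for the full control effect; nearly all actives have a fitted effect of over 50% in size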
# ATXN2 expr inh: Primary qHTS for Inhibitors of ATXN expression. HEK-293 ATXN2-luciferase reporter, luminescence, 24 h. Potency, µM (series often up to 57 µM), for inactives: at the highest dose activity change, negative = inhibition, hits mostly inhibitors. 360,000 compounds, 0.72% hits. AID 1745845, 2022; also: % is scaled to controls: 0 for no effect and ±100 for the full control effect; nearly all actives have a fitted effect of over 55% in size
#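 qHTS (up to 57 uM final) was run with 24 h compound exposure of reporter cells at 37 °C. Each well was multiplexed: SteadyGlo luminescence measured ATXN2-luciferase expression after a fluorogenic Gly-Phe-AFC viability readout (25 uM final).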
# TGFb CAGA inh: qHTS for Inhibitors of TGF-b: Confirmation of Cherry Picks. shares compounds with TGFb inhibitor. HepG2 CAGA-GFP TGF-b reporter, GFP fluorescence, 18 h; cells stimulated with TGF-beta, 500 pg/mL. Potency, µM (titrated, usually from 46.1 µM), for inactives: top-dose activity, negative = inhibition, most hits filed as inhibitors. 1,600 compounds, 63% hits. AID 720534, 2013; also: % is scaled to controls: 0 for no effect and ±100 for the full control effect; nearly all actives have a fitted effect of over 65% in size
# HepG2 tox-2: qHTS for Inhibitors of TGF-b: Cytotox Counterscreen for Cherry Picks; shares compounds with TGFb inhibitor; HepG2 CAGA-GFP viability, ATP luminescence, 18 h; cells stimulated with TGF-beta, 500 pg/mL; Potency, µM (doses to about 46.1 µM), for the others: at the top dose activity, negative = cytotoxicity, usual class: inhibitors; 1,600 compounds, 27% hits; also: % is scaled to controls: 0 for no effect and ±100 for the full control effect; nearly all actives have a fitted effect of over 70% in size
# CCL64 TGFb inh: qHTS for Inhibitors of TGF-b: CCL64 Cells Orthogonal Assay for Cherry Picks; shares compounds with TGFb inhibitor; 1,600 compounds, 41% hits; CCL64 CAGA-GFP reporter, TGF-b stimulated, GFP fluorescence, 18 h; Potency, µM (doses to about 46.1 µM), for the others: at the top dose activity, negative = inhibition, hits mostly inhibitors; AID 720536, 2013; also: nearly all actives have a fitted effect of over 65% in size
# TGFb COP inh: qHTS for Inhibitors of TGF-b: Hit Validation in HepG2 Cells using COP promoter. Potency, µM (titrated, usually from 46.1 µM), for the others: top-dose activity, negative = inhibition, usual class: inhibitors. HepG2 COP-GFP TGF-b reporter, GFP fluorescence, 18 h; cells stimulated by added recombinant TGF-beta. shares compounds with TGFb inhibitor. 1,600 compounds, 3% hits. AID 720537, 2013; also: nearly all actives have a fitted effect of over 70% in size
# * = called active by the depositor; i = inactive; ? = inconclusive; . = no result shown; [ ] = remark or other dose. Most compounds without a hit are left out; they make up all but 6.3% or so of the library. Calls follow the shape of the dose curve; as a rule, active = well fitted curve in the direction sought with a large enough effect; inconclusive = small, poorly fitted or top-dose-only effect, or another doubt; inactive = no such curve, though single readings can be large; an effect the other way counts as inactive or inconclusive. Potency is read from the fitted curve at half-maximal effect.
SMILES,RORgamma inh,HepG2 tox-1,S2 tox,TGFb inhibitor,Gal4-VP16 FLuc,ATXN2 expr inh,TGFb CAGA inh,HepG2 tox-2,CCL64 TGFb inh,TGFb COP inh
Cc1cc(/C=N/NC(N)=S)c(C)n1-c1ccc(Br)cc1,0.56µM*,-20%,?,13µM*,-2%[10 µM],-18%,10µM*,?,?,34%
NC(=O)c1ccsc1NC(=O)c1ccc(S(=O)(=O)N2CCCc3ccccc32)cc1,?,-16%,?,11µM*,-12%,?,5.2µM*,?,16µM*,-1%
Cc1ccc(-n2nnnc2Sc2ccc(S(=O)(=O)NCCN(C)C)cc2[N+](=O)[O-])cc1,?,8.9µM*,?,1.6µM*,?,?,7.3µM*,21µM*,5.8µM*,?
CCC(C)c1ccc(NC(=S)N2CCN(S(C)(=O)=O)CC2)cc1 (configuration not stated),0%,-1%,i,1%,11%,12%,.,.,.,.
Cc1cc(C)c2c(c1)cc(C)c1nnc(SCC(=O)Nc3ccc(S(=O)(=O)N4CCCCC4)cc3)n12,-9%,13%,i,?,0%,12%,18µM*,-12%,-22%,0%
COc1ccc(CN2C[C@H]3CCCN3c3cc(Br)ccc3S2(=O)=O)cc1,.,-20%,?,10µM*,.,-7%,8.2µM*,-3%,?,-22%
O=C(Nc1cccc(Cl)c1)c1ccc(F)c(S(=O)(=O)NCc2cccs2)c1,15%,-31%,i,10µM*,20µM*,?,?,?,?,11%
CC(=O)N1CCc2c(sc(NC(=O)c3ccc([N+](=O)[O-])o3)c2C#N)C1,-40%,-31%,?,5.6µM*,1%,-16%,4.1µM*,3.3µM*,10µM*,?
COc1cccc(-c2nc(N3CCCCC3)c3ccccc3n2)c1O,.,12%,i,11µM*,.,3%,18µM*,?,?,78%
CC(C)C[C@H]1CNC(=S)N1C[C@H]1CCCN1C[C@H](CC(C)C)N1C[C@H](Cc2ccc(O)cc2)N(CC2CCCCCC2)C1=S,.,11µM*,22µM*,6.3µM*,.,?,?,?,?,91%
Cc1sc2ncnc(N3CCCCC3)c2c1C,1%,-40%,i,-19%,-8%,-18%,.,.,.,.
COc1ccc(NC(=O)c2ccc(S(=O)(=O)N(C)C)cc2)cc1OC,-2%,15%,i,?,-1%,3%,.,.,.,.
CC(NC(=O)Nc1ccccc1)C(c1cccs1)N1CCOCC1 (configuration not stated),?,-10%,i,-7%,25%,14%,.,.,.,.
CCOC(=O)[C@]12CCC=C1N(Cc1ccc3c(c1)OCO3)C(=O)[C@H](CC(=O)NCc1cccc(C(F)(F)F)c1)C2,.,.,?,.,.,-2%,.,.,.,.
O=C(c1ccc2c3c(cccc13)CC2)C1CCCN(Cc2ccncc2)C1 (configuration not stated),-23%,-44%,i,7.9µM*,?,.,-29%,?,?,24%
COC(=O)N=Nc1c(O)[nH]c2ccc(Br)cc12,3%,10%,i,7%,-5%,-25%,.,.,.,.
CCOC(=O)C1=CCN(S(=O)(=O)c2ccccc2Br)C1c1ccc(C)cc1 (configuration not stated),.,-8%,i,-14%,.,-16%,.,.,.,.
COc1cccc(CNC(=O)c2c(OC)cc(=O)n3c2CCN(C(=O)C2=C(C)OCCO2)CC3)c1,.,.,i,.,.,.,.,.,.,.
CCOC(=O)C1=C[C@@H](C(C)(C)C)N(S(=O)(=O)c2ccc(OC)cc2)[C@H]1c1ccccc1,.,-20%,i,11µM*,.,-9%,9.2µM*,-29%,-29%,-3%
COc1ccc(-c2csc3ncnc(N4CCN(c5ccccc5[N+](=O)[O-])CC4)c23)cc1,14%,6%,i,0%,-4%,-38%,.,.,.,.
NC(=O)CC(NC(=O)Cc1cccc2ccccc12)c1ccc(N2CCc3ccccc3C2)c([N+](=O)[O-])c1 (configuration not stated),-12%,-25%,35µM*,13µM*,-5%,?,?,?,?,45%
CCOC(=O)C(=O)N1CCC(Cc2ccccc2)CC1,-9%,-4%,i,-23%,20%,-32%,.,.,.,.
CC1CCN(C(=O)c2[nH]cnc2C(=O)NCc2ccc(CNC(=O)OC(C)(C)C)cc2)CC1,.,-7%,i,?,.,-4%,?,6%,0%,-6%
Cc1cc(C)nc(/N=C(\N)Nc2ccc(OCc3ccccc3)cc2)n1,21%,-24%,?,0.25µM*,?,?,0.18µM*,?,18µM*,99%
Cc1ccc(N2CCN(C(=O)c3cc(C(=O)c4ccccc4C)c[nH]3)CC2)c(C)c1,20%,-29%,?,18µM*,1%[10 µM],-30%,6.5µM*,-26%,?,34%
Cc1ccc(CNc2ccc(O)cc2)cc1,?,-103%,i,10µM*,?,7%,23µM*,?,?,?
Cc1cc(C)nc(/N=C(\N)Nc2ccc(CC(=O)OC(C)C)cc2)n1,?,-25%,i,10µM*,?,-20%,?,-29%,?,14%
Cc1cc(Cl)c(S(=O)(=O)N2CCN(c3ccccn3)CC2)cc1OCC(=O)NC1CCCCC1,36%,-22%,?,10µM*,-13%,.,12µM*,?,-25%,16%
